Test results taken from PubChem BioAssay.
A number with no mark means an inactive call. Active and inactive are the calls of the source. Rule as the data show it: active = fold change permeability below about 0.7 or above about 1.3; inactive = in between.

Test: compounds altering in vitro BBB leakiness – cell-based, FITC-avidin fluorescence, HTS, primary screen (AID 1963498); also: test concentration not given here
Conditions: brain endothelial barrier, actives lie on both sides

Row | SMILES | fold change permeability
1 | Cc1cc(CN)cc(C)c1NC(=O)c1ccc(-c2cc(Cl)ccc2Cl)o1 | 1.5 (active)
2 | NC/C=C/C(=O)O | 0.8
3 | N=C(N)c1ccccc1 | 0.9
4 | O=C(c1ccc(OCCCc2cnc[nH]2)cc1)C1CC1 | 1
5 | COc1ccc(CCN(C)CCc2ccc(OC)c(OC)c2)cc1OC | 2 (active)
6 | CCN(Cc1cccnc1)C(=O)CN(c1ccc(OC)nc1)S(=O)(=O)c1ccccc1C | 1.9 (active)
7 | Cc1[nH]c(=O)c(C#N)cc1-c1ccncc1 | 0.8
8 | COc1cc(-c2cc(-c3ccc(N4CCNCC4)cc3)cnc2C)cc(OC)c1OC | 1.2
9 | Fc1ccc(CN(C2=NCCN2)c2c(Cl)cccc2Cl)cc1 | 1.1
10 | CCCOc1ccccc1-c1nc2n[nH]nc2c(=O)[nH]1 | 1.9 (active)
11 | O=C(O)CCCCN(CCc1ccccc1OCc1ccc(CCc2ccccc2)cc1)Cc1ccc(C(=O)O)cc1 | 1.2
12 | O=C(O)c1cc([N+](=O)[O-])ccc1NCCCc1ccccc1 | 1
13 | NC(=O)C(=O)O | 0.8
14 | CCNCc1nc2c(N)nc3ccccc3c2n1CC(C)(C)O | 1.1
15 | O=C(O)c1cc2cc(Cc3cccnc3)ccc2o1 | 0.8
16 | Clc1ccc(N2CCN(Cc3c[nH]c4ncccc34)CC2)cc1 | 1.4 (active)
17 | CCCCC1C(=O)N(c2ccccc2)N(c2ccccc2)C1=O | 0.9
18 | CC(C)C[C@H](NC(=O)[C@H]1O[C@@H]1C(=O)O)C(=O)NCCCCN=C(N)N | 1.3 (active)
19 | O=c1[nH]c(=S)[nH]c(-c2ccccc2)c1Cc1c(O)ccc2ccccc12 | 0.8
